# Screening data deposited in PubChem BioAssay by National Center for Advancing Translational Sciences (NCATS).
# An excerpt weighted towards active compounds, which were near 3% of everything screened.
# ClpP mod – qHTS Assay for Activators of ClpP; ATP-dependent Clp protease proteolytic subunit (Bacillus subtilis (strain 168)), P80244; purified B. subtilis ClpP, FRET peptide cleavage, 20 min; Potency, µM (titrated, usually from 57.5 µM), inactives show at the highest dose activity change, negative = active; 1.9% of 340,000 active; AID 651965, 2013; active = well fitted falling curve with a large enough effect; inconclusive = small, poorly fitted or top-dose-only effect; inactive = no such curve, though single readings can be large or run the other way; note: potency is the fitted concentration of half-maximal effect; the source files actives as falling curves though it sought activators and does not explain the sign; nearly all actives have a fitted effect of over 65% in size
#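 FRET quenching reversal measured ClpP activation: 10 microg/mL B. subtilis ClpP at pH 8 with the FRET-FV decapeptide, read at 430 nm after 320 nm excitation. The 20-min minus 0-min signal was scaled between DMSO/no-enzyme wells and ADEP (5.8 microM final).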
# 12-LOX inh – blocks human arachidonate 12S-lipoxygenase; Potency, µM (highest dose often 108 µM), inactives show at the top dose activity change, negative = inhibition, most hits filed as inhibitors; purified 12hLO, xylenol orange hydroperoxide absorbance; 1.1% of 580,000 active; P18054; AID 1671190; active = well fitted inhibition curve with a large enough effect; inconclusive = small, poorly fitted or top-dose-only effect, or another doubt; inactive = no such curve, though single readings can be large or run the other way; note: potency is the fitted concentration of half-maximal effect; % is set by controls: 0 for no effect and ±100 for the full control effect
#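 Hydroperoxide product was detected by ferrous iron/xylenol orange as the 573 to 405 nm absorbance ratio. Arachidonic acid at 40 uM (final) was turned over for 30 min at room temperature by 150 nM human 12hLO, pH 7.0 Hepes buffer, after 15 min compound preincubation.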
# BCR signal inh – inhibitors of chronic active B-cell receptor signaling | ABC-DLBCL IkBa-CBG/CBR reporter, luminescence ratio, 4 h | 0.05% of 340,000 active | AID 493014 | Potency, µM (series often up to 46.1 µM), for inactives: top-dose activity change, negative = inhibition, actives largely listed as inhibitors; active = well fitted inhibition curve with a large enough effect in the signal ratio, with a control signal flat, not every such curve was filed as active; inconclusive = small, poorly fitted or top-dose-only effect, or effect the other way, or a change in a side signal; the % refers to the signal ratio;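 note: potency is the fitted concentration of half-maximal effect; plate controls were basal doxycycline-induced cells for no effect and cells given 10 µM MG132 for full effect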
#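 Cell line TMD8 (human ABC DLBCL), stably expressing tet-inducible CBG68-IkBa fusion and CBR; IMDM/0.5% FBS; cpd up to 46 uM; dox induction, 4 h, 37C/5% CO2; dual luminescence; green/red ratio; MG132 control.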
# LDHA block – LDHA (human) enzyme inhibition; purified LDHA, NADH/diaphorase-resazurin fluorescence; hits give low values; 0.15% of 480,000 active; activity change, % (values are at about 110 or 230 µM); in the data active = activity change below about -30%; inconclusive = mostly about -25% to -30%;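 note: plate controls were DMSO wells for no effect and wells without enzyme for full effect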
#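 Remaining NADH was detected by diaphorase (0.133 mg/mL) converting 37 µM resazurin to fluorescent resorufin, read at 0 and 20 minutes. The preceding 5-minute room-temperature reaction used 2 nM LDHA, 0.2 mM sodium pyruvate and 0.06 mM NADH at pH 7.4.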
# KCNH2 3.1 block – blocks the human KCNH2 3.1 channel isoform; U2OS KCNH2 3.1, thallium flux FluxOr; hits give low values; activity change, % (tested at about 1.8 µM); 0.95% of 340,000 active; AID 720553;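 active = maximum activity change below -70%; inconclusive = maximum activity change from -70% to -50%; inactive = maximum activity change above -50%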;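 note: thallium influx rate constant from kinetic fluorescence after stimulation buffer; % is set by controls: 0 for no effect and ±100 for the full control effect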
#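 U2OS cells transduced with KCNH2 3.1 mutant virus (1.77 x 10^8 /mL, 4 h), plated overnight at 37 C, loaded 45 min with FluxOr dye plus Red40 quencher. Thallium flux rate constant from kinetic reads after stimulation buffer, normalised to controls.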
# KCNH2 WT inh – blocks the wildtype human KCNH2 potassium channel. activity change, % at 1.84 µM. 0.37% of 340,000 active. Q12809. U2OS, BacMam KCNH2, thallium flux FluxOr; hits give low values;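 active = maximum activity change below -70%; inconclusive = maximum activity change between -70% and -50%; inactive = maximum activity change above -50%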; note: % is set by controls: 0 for no effect and ±100 for the full control effect
# Target sequence (Q12809 whole entry, looked up): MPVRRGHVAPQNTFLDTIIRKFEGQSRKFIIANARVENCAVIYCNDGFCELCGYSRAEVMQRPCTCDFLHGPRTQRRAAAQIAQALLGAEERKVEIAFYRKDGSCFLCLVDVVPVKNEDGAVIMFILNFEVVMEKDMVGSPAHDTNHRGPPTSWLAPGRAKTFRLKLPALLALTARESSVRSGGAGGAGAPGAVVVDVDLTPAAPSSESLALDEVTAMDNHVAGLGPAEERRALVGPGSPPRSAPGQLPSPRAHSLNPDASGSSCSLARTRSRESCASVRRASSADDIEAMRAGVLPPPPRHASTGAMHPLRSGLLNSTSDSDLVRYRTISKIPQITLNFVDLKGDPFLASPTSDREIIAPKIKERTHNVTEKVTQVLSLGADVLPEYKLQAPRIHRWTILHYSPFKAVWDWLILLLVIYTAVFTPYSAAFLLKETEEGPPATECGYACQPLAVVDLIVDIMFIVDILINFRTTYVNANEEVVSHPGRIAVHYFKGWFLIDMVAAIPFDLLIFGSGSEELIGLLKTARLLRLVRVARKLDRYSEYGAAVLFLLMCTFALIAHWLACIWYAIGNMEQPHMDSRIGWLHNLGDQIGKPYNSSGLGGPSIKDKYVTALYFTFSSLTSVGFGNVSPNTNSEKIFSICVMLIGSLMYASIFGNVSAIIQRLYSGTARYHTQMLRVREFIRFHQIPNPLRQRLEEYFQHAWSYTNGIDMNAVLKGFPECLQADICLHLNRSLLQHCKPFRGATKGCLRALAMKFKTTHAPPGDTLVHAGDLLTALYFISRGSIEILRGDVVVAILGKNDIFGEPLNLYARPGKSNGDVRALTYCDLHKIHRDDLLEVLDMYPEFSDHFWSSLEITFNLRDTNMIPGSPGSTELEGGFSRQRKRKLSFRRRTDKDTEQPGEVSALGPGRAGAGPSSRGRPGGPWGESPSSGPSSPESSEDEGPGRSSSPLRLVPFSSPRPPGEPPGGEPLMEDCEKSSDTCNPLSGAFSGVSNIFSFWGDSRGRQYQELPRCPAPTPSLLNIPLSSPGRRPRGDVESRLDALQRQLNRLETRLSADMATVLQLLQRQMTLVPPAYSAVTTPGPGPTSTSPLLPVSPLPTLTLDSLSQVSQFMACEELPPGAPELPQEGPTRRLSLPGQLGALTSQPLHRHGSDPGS
#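 U2OS cells transduced with wild-type KCNH2 virus are loaded with FluxOr dye for 45 min, and thallium flux is measured in kinetic reads before and after stimulation buffer. Rate constants are normalized to DMSO controls.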
# Starred values were filed as active, the others as inactive; ? = inconclusive; / = no result shown; ! = not confirmed by another sample; [ ] = another dose, or the depositor's remark.
SMILES,ClpP mod,12-LOX inh,BCR signal inh,LDHA block,KCNH2 3.1 block,KCNH2 WT inh
Cc1cccc(OCCCC(=O)Nc2nnc(C3CCCO3)s2)c1C (stereo not drawn),1%,0%,0%,-2,-2,3
COc1ccc(-c2nc3ccccc3o2)cc1NC(=O)c1ccc(Br)o1,22µM*,12%,?,-7,-10,-3
O=C(c1cccnc1)N1CCCC2(COc3ccccc3[S+](=O)([O-])N2)C1 (stereo not drawn),/,9%[6.33 µM],/,/,/,/
CC(C)Cn1cc(NC(=O)N2CCN(c3cccc(C(F)(F)F)c3)CC2)c2ccccc2c1=O,4%,-23%,/,8,/,/
CC(C)NC(=O)C12CC3CC(C1)CC(C(=O)NC(C)C)(C3)C2,0%,0%,-1%,0,-88*,16
Cc1ccc(C2=NC3(CCN(C(=O)c4ccsc4)CC3)ON2)cc1,/,42%,/,/,/,/
Cc1ccc(S(=O)(=O)CCC(=O)NCCN2C(=O)S/C(=C\c3ccccc3)C2=O)cc1,2%,6%,?,-2,10,-4
COc1ccc(-c2nn(-c3ccccc3)cc2/C=N/Nc2cccc(C(=O)O)c2)cc1,1%,0%,0%,4,-4,-17
O=C(Nc1ccccc1)Nc1cccc2nsnc12,?,40µM*,?,4,20,-27
O=C(Nc1ccc(N2CCCC2)cc1)c1cccc(-c2cc3ccccc3oc2=O)c1,1%,11µM*,-12%,-1,-2,17
Cc1ccc(OCC(=O)NCc2cccc(NC(=O)C3CC3)c2)c(Br)c1,/,-35%,/,-1,/,/
COc1ccc(-c2cc(C(=O)O)c3ccccc3n2)c(OC)c1,-13%,?,-13%,-2,-23,4
C[C@@H]1CN([C@@H](C)CO)C(=O)CCCn2nncc2CO[C@H]1CN(C)C,1%,45%,/,-5,19,2
Cc1cc2cc(NS(=O)(=O)c3cc(F)ccc3F)ccc2[nH]1,/,?,/,1,/,/
CCOc1ccc(C(=O)N2C[C@@H](CO)[C@H](c3nc(C4CC4)no3)C2)cc1,/,36%,/,/,/,/
Cc1ccc(S(=O)(=O)NCC2CCC(C(=O)N[C@H](C)C(=O)N3CCc4ccccc4C3)CC2)cc1 (stereo partly drawn),/,?,/,0,/,/
O=C(OCC(=O)N1N=C(c2ccc(Cl)cc2)CC1c1ccco1)c1ccccc1O (stereo not drawn),35µM*,29%,?,-1,-12,0
CCC(C)NCCCOc1ccc(Cl)cc1C(C)(C)C (stereo not drawn),-10%,?,-9%,-41*,-8,1
CCOc1ccc(CN(Cc2ccccc2)Cc2cc(=O)n3nc(CC)sc3n2)cc1,/,?,/,-5,/,/
COc1ccc(C2Nc3ccccc3C(=O)N2c2ccccc2)cc1COc1ccccn1 (stereo not drawn),28µM*,2%,2%,-6,13,-13
COc1ccc2[nH]c(=O)c(CN(Cc3ccccc3)Cc3nnnn3CC3CCCO3)cc2c1 (stereo not drawn),28µM*,7%,5%,-2,6,/
C=CCNC(=S)N/N=C/c1cn(-c2ccccc2)nc1-c1ccc(OC)cc1,-23%,40µM*,?,-5,-8,-19
CCOC(=O)C1(Cc2ccccc2Cl)CCNCC1,/,25%,/,/,/,/
Cc1cccc(-c2cc3nc(C)cc(NCCCN(C)C)n3n2)c1,32µM*,5%,-18%,2,8,8
COc1ccc(Cl)cc1NC(=S)NCCSc1ccc(C)cc1,1%,45µM*,?,-6,-3,-2
SMILES,ClpP mod,12-LOX inh,BCR signal inh,LDHA block,KCNH2 3.1 block,KCNH2 WT inh
O=c1[nH]c(=O)n(Cc2ccco2)c2c1C(C(F)(F)F)(C(F)(F)F)N=C(CCC1CCCCC1)N2,1%,0%,-1%,0,/,-2
CCOc1cc2[nH]c(=O)n(CCCCC(=O)N3CCN(c4ccc(OC)cc4)CC3)c(=O)c2cc1OCC,-3%,8%,-2%,-1,/,/
CSc1nc2c(c(=O)n(Cc3ccccc3)c(=O)n2C)n1Cc1ccccc1,/,23%,/,-9,/,/
O=C(/C=C/c1ccco1)NC(=S)Nc1ccc(Cl)cn1,-3%,35µM*,?,-2,-13,-22
Cn1c(-c2ccc(N)cc2)nc2ccccc21,2.8µM*!,340%,4%,-9,-6,1
O=[N+]([O-])c1ccc(N2CCN(Cc3cccc([N+](=O)[O-])c3)CC2)cc1,/,-5%,8%,-8,?,23
CCCNC(=O)CNC(=O)c1nn(Cc2ccccc2)c(=O)c2ccccc12,/,7%,/,3,/,/
CC(C)(C)c1ccc(-c2nc(C#N)c(NCc3cccnc3)o2)cc1,32µM*,0%,-7%,1,-10,3
COc1ccc(Cc2nc3c4c(ncn3n2)Oc2cc(O)ccc2C4c2ccccc2)cc1OC (stereo not drawn),/,0%,/,1,/,/
Nc1nc(N2CCN(Cc3ccc(Cl)cc3)CC2)c2[nH]cnc2n1,/,?,/,1,/,/
CCC(Sc1ccc(Cl)cc1)C(=O)O (stereo not drawn),/,?,/,5,/,/
OCCC1CN(Cc2cccn2-c2nccs2)CCN1Cc1ccc(F)c(F)c1 (stereo not drawn),/,2%,3%,0,-85*,-47
Cc1ccc(C2Nc3ccc4ccccc4c3C3=C2C(=O)CC(C)(C)C3)o1 (stereo not drawn),14µM*,?,5%,6,-5,1
COc1cc(-c2cc(C(=O)NCc3ccco3)c3ccccc3n2)cc(OC)c1OC,0%,?,?,0,4,-6
COC(=O)[C@]12CCC(C)(C)C[C@@H]1[C@@H]1C(=O)C=C3[C@@]4(C)C=C(C#N)C(=O)C(C)(C)[C@@H]4CC[C@@]3(C)[C@]1(C)CC2,/,9.7µM*,/,/,/,/
CCOC(=O)C1CCN(CC(=O)Nc2c(C(=O)OC)[nH]c3ccc(Cl)cc23)CC1,28µM*,68%,?,-6,15,-1
N#C/C(=C/c1ccc(N2CCCCC2)o1)C(=O)Nc1ccc2ccccc2c1,-2%,?,?,0,-72*,-45
O=C(NCC1CCCO1)C1c2ccccc2C(=O)N1Cc1ccc2c(c1)OCO2 (stereo not drawn),22µM*,0%,1%,2,-28,3
CCn1c(C)[n+](CCCS(=O)(=O)[O-])c2cc(Cl)c(Cl)cc21,1%,32%,2%,-46*,4,-9
CN(C)C(=O)c1cccnc1OC1CCN(CCc2ccccc2)CC1,/,11%,/,/,/,/
O=C(O)c1ccc(S(=O)(=O)N2CCC3(CC2)CC(=O)c2ccccc2O3)cc1,32µM*,-1%,11%,-8,5,3
O=C(CN1CCN(C(=O)c2ccco2)CC1)Nc1c2c(nc3c1CCC3)CCCC2,-2%,?,13%,-35*,-3,7
COCCNC(=S)NCCCNc1nc2cc3c(cc2cc1C#N)OCO3,14µM*,-23%,1%,8,-8,6
COC(=O)CC(NC(=O)c1ccc(CS(C)(=O)=O)cc1)c1ccc(C)cc1 (stereo not drawn),/,-24%,/,1,/,/
